Source: PubChem BioAssay
tim10-1 inh – growth inhibitors of tim10-1 mutant yeast; S. cerevisiae tim10-1 ts strain growth, BacTiter-Glo, 24 h; AID 463190; inhibition, % at 20 µM; actives 2.2% (n = 330,000);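 active = inhibition of at least 40%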;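 note: mutant grown at 25 °C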
PfHsp90 set2 – reduces growth (ATP signal) of yeast expressing P. falciparum Hsp90. AID 504621. inhibition, % at 9.4 µM. actives 0.32% (n = 310,000). S. cerevisiae expressing PfHsp90, BacTiter-Glo ATP, 48 h; yeast lacking PDR1 and PDR3 efflux regulators;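 active = every replicate shows inhibition above about 80%, whatever the replicate mean, limit read from the data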
SKKanGAS inh – SKKanGAS growth inhibition | S. pyogenes SKKanGAS, kanamycin growth, BacTiter-Glo, 6 h | inhibition, % at 7.5 µM | actives 1.3% (n = 300,000);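 active = mean replicate score, as percent of positive control median, at least 50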;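 note: strain carries kanamycin resistance gene driven by streptokinase promoter and grows in 40 µg/ml kanamycin; loss of luminescence reflects streptokinase promoter inhibition or plain growth inhibition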
TIM10 inh – inhibits growth of TIM10 yeast strain | inhibition, % at 10 µM | actives 1.4% (n = 330,000) | S. cerevisiae TIM10 strain growth, BacTiter-Glo luminescence, 24 h;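 active = inhibition of 40% or more at the single tested concentration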;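 note: wild-type TIM10 isogenic control strain grown at permissive 25 °C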
tim23-1 inh – growth inhibitors of tim23-1 mutant yeast; S. cerevisiae tim23-1 growth, BacTiter-Glo luminescence, 24 h; inhibition, % at 20 µM; actives 1.3% (n = 330,000); AID 463212;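 active = growth inhibition of the mutant yeast at or above 50%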;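 note: temperature-sensitive mutant grown at 25 °C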
tim10 confirm – confirmation of TIM10 yeast growth inhibitors; shares compounds with TIM10 inh; S. cerevisiae tim10 strain growth, BacTiter-Glo luminescence, 24 h; inhibition, % at 10 µM; actives 63% (n = 4,600);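 active = inhibition of yeast growth at or above a set limit in either of two replicates at 10 µM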; note: this counterscreen used the strain with wild-type TIM10
Numbers stand for hits; 0 = inactive; - = not tested or not shown. This is a sample that favours compounds with a hit; in the whole collection about 4.4% have one here.

SMILES	tim10-1 inh	PfHsp90 set2	SKKanGAS inh	TIM10 inh	tim23-1 inh	tim10 confirm
Cc1ccc(N=C2C(=O)Nc3c(C)cccc32)cc1	0	0	0	0	0	-
NC(=O)c1ccc(NC(=O)COC(=O)C2COc3ccccc3O2)cc1 (stereo unspecified)	0	0	-	0	0	-
Cc1ccc(S(=O)(=O)N2CCN(S(=O)(=O)c3ccccc3Br)CC2)cc1	0	0	-	0	0	-
CC(c1ccccc1)n1cc(C(=O)NCc2cccnc2)nn1 (stereo unspecified)	0	0	0	51	0	0
Cc1cc(NCCCN2CCOCC2)n2ncc(-c3ccc(Cl)cc3)c2n1	0	-	0	0	0	-
O=c1[nH]cnc2scc(-c3ccccc3)c12	0	0	0	0	0	-
O=C(COC(=O)c1ccc([N+](=O)[O-])s1)Nc1ccc(F)cc1	0	0	-	74	0	77
CCCOc1ncnc2c1[nH]c1ccccc12	0	0	0	48	0	31
CN(C)S(=O)(=O)Oc1ccc(C(=O)Nc2cccc(Cl)c2)cc1	0	0	0	47	0	45
COC(=O)C1=C(C)N(c2ccc(C)cc2)/C(=C/c2cccs2)C1=O	0	-	0	43	0	32
NS(=O)(=O)c1ccc(CNC(=O)c2ccc3c(=O)n4c(nc3c2)CCC4)cc1	0	0	0	0	0	-
CC(C)c1ccc(C(O)Cc2nc3ccccc3n2C)cc1 (stereo unspecified)	0	0	0	43	0	0
COc1ccc(NC(=O)N2CCN(c3nc(-c4cccc(OC)c4)cs3)CC2)cc1	0	0	0	40	0	29
CC1CCN(CCc2nc3cc(NC(=O)COc4ccc(Cl)cc4)ccc3n2C)CC1	0	0	0	0	0	-
CN(C)C(CNc1ncnc2ccccc12)c1c(F)cccc1Cl (stereo unspecified)	0	0	0	0	0	-
Oc1ccccc1Cn1c(-c2ccccc2O)nc2ccccc21	0	0	0	52	0	0
CC(C)c1ccccc1OCCNC(=S)NC(=O)c1cccnc1	0	-	0	45	0	44
O=C(NC(=S)NCCO)c1sc2ccccc2c1Cl	0	0	0	0	0	-
CCN(CC)CCCN(C(=O)c1ccco1)c1nc(-c2ccc(C)cc2)cs1	0	0	0	0	0	-
CC1=CC(C)(C)NC(=S)N1c1cc(C)cc(C)c1	0	0	0	45	0	0
CCOC(=O)C(=O)Nc1nccs1	0	0	0	0	0	-
CCc1ccc(/C=C2\SC(N3CCCC3)=NC2=O)cc1	0	0	0	44	0	41
CC(=O)c1ccc(OCCCC(=O)NCc2nnc3ccccn23)cc1	0	0	-	0	0	-
CCCCC[C@@H]1C=C(C(=O)O)[C@H](c2ccc(OC)c(OC)c2)N1S(=O)(=O)c1ccc(C)cc1	0	0	-	97	0	0
Cc1ccn2c(NC(=O)c3ccccc3)c(-c3cccs3)nc2c1	0	-	0	0	0	-
SMILES	tim10-1 inh	PfHsp90 set2	SKKanGAS inh	TIM10 inh	tim23-1 inh	tim10 confirm
COc1ccc(Cl)cc1C(=O)NNC(=O)c1csc(N2CCOCC2)n1	0	0	0	0	0	-
CCCCCOC(=O)Cc1c(O)c2ccccc2[nH]c1=O	0	0	0	0	0	-
CCCOc1cccc(C(=O)NC(=S)Nc2cccc(C(F)(F)F)c2)c1	0	0	0	41	0	0
CCOC(=O)C1CCN(S(=O)(=O)c2ccc(CC)cc2)CC1	0	0	0	0	0	-
O=C(Nc1ccc(OC(F)(F)F)cc1)Nc1cccc([N+](=O)[O-])c1	0	0	0	45	0	34
N#CC1(Nc2ccc(C(=O)O)cc2)CCCC1	-	0	-	-	-	-
c1ccc(Cc2nc3ccccc3n2Cc2ccccc2)cc1	0	0	0	44	0	32
Cc1ccc(-c2cc3cccc[n+]3cc2-c2ccc(C)cc2)cc1	0	0	0	51	0	53
O=C1CSC(c2ccccc2Br)N1c1ccc(Cl)cn1 (stereo unspecified)	0	-	0	41	0	0
CCOc1cc(C=O)ccc1OCCn1c([N+](=O)[O-])cnc1C	0	0	0	0	0	-
O=C(Nc1ccc(Cl)cc1)N1CCC(c2nc(-c3ccccc3Cl)no2)CC1	0	0	0	48	0	0
Cc1ccc([N+](=O)[O-])cc1N=Nc1c(C)[nH]n(C(N)=S)c1=O	0	0	0	43	0	34
COc1cc(NC(=O)Cn2cnc(C(=O)Nc3ccc(C)c(C)c3)n2)cc(OC)c1OC	0	0	-	0	0	-
C=CCn1c(N/N=C/c2ccc(O)cc2)nc2ccccc2c1=O	0	0	0	45	0	32
COc1ccc2oc(=O)c(/C(N)=N/NC(=O)c3ccncc3)cc2c1	0	0	0	0	0	-
Fc1ccccc1/C=N/n1cc(-c2ccccc2)[nH]c1=S	0	0	0	45	0	47
COc1ccc(NC(=O)c2cc3c(-c4ccc(OC)c(OC)c4)nn(C)c3s2)cc1OC	0	0	0	40	0	27
CC(=O)Nc1ccc(S(=O)(=O)N2CCC(N3CCCCCC3)CC2)cc1	0	0	0	0	0	-
O=C(Oc1c(Br)cc(C(=S)N2CCOCC2)cc1Br)c1ccc(Cl)cc1	0	0	0	0	0	-
COc1ccccc1N1CCN(C(=O)C2CC2)CC1	0	-	0	0	0	-
COC(=O)CSc1nc(-c2ccccc2)c2c(c1C#N)CCCC2	0	0	0	41	0	0
CC1=Nc2ccccc2/C1=C/c1nc(-c2ccc(C)s2)oc1O	0	0	0	0	0	-
O=C1NC(=S)N(c2cccc(Cl)c2)C12CCCCC2	0	0	0	44	0	0
Cc1[nH]c2ccccc2c1/C=N/Nc1nc(Nc2ccc(F)cc2)nc(N2CCOCC2)n1	0	0	0	53	0	34
O=C(C(=O)N1CCCCC1)c1cn(CC(=O)N2CCCCCC2)c2ccccc12	0	0	0	0	0	-
SMILES	tim10-1 inh	PfHsp90 set2	SKKanGAS inh	TIM10 inh	tim23-1 inh	tim10 confirm
CN1c2ccccc2Oc2nnc(Cl)cc21	0	0	0	48	0	50
COc1ccc(/C=C/C(=O)Nc2ccc(NC(C)=O)cc2)cc1S(=O)(=O)N1CCOCC1	0	0	0	96	0	0
CC(CC(=O)Nc1nnc(CC(C)(C)C)s1)c1ccccc1 (stereo unspecified)	0	0	0	0	0	-
COc1cc(NC(=O)c2cc3ccccc3cc2O)c(OC)cc1Cl	0	0	0	0	0	-
CCOCc1c(C(=O)NCC(c2ccco2)N2CCCC2)oc2ccccc12 (stereo unspecified)	0	-	-	0	0	-
CC(=O)Oc1ccc(/C=N/NC(=S)Nc2ccccc2)cc1	0	0	0	41	0	0
O=C1CC(c2ccccc2)=Nc2ccccc2N1Cc1ccccc1	0	0	0	40	0	0
